In all, about 310,000 compounds went through this assay and about 14,000 (4.5%) showed an effect of 50% or more. Effects have a minus sign here. For the sample, strong results were picked, then their nearest neighbours and some compounds at random.
target: human ether-à-go-go-related gene (hERG) potassium channel (human, UniProt Q12809); test: primary screen, population patch clamp on CHO cells stably expressing hERG; higher = less effect of the substance
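Further: peak tail current of the secondary pulse compared with the same well before compound.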

Chain of human ether-à-go-go-related gene (hERG) potassium channel (Q12809 whole entry, looked up): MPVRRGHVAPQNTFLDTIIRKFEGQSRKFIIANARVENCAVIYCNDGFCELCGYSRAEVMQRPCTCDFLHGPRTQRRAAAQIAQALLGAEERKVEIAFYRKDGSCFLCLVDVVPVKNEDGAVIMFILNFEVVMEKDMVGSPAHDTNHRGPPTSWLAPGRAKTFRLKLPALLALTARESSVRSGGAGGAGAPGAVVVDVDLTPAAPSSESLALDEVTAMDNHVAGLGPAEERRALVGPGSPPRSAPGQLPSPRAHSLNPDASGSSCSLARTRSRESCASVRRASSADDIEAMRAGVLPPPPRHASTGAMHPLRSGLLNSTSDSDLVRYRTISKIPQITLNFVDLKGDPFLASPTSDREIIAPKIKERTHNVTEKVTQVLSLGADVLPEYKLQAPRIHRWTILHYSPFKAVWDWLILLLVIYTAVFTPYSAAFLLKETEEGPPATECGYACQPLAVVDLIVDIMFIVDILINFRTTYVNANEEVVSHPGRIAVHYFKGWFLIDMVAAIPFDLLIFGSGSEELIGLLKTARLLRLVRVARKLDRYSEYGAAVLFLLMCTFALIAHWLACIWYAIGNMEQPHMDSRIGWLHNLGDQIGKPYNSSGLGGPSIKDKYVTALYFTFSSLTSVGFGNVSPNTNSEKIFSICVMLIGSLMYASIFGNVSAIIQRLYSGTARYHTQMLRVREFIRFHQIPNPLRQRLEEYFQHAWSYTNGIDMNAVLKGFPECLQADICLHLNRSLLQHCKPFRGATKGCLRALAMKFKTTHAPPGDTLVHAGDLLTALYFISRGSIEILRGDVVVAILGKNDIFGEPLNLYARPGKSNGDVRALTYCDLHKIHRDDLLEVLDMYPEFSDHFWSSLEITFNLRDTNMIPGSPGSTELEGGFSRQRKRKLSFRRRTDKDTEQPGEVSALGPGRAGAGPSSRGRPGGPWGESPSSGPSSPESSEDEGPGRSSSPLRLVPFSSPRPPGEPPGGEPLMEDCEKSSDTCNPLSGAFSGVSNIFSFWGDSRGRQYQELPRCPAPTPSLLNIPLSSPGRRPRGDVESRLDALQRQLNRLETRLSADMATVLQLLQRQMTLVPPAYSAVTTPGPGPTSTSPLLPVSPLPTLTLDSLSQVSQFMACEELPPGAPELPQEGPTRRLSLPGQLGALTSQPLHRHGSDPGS

Structure (SMILES)	hERG current change (%, negative = inhibition) at 10uM [%]
Cc1cc(CNC(=O)Cn2cc([N+](=O)[O-])cn2)c2ccccc2n1	-11.5
Cc1ccc2c(cnn2C(=O)CCCC(=O)NCc2ccc(F)cc2)c1	-9.47
CCOC(=O)N1CCN(S(=O)(=O)/C=C/c2ccccc2)CC1	-17.5
COC(=O)c1cc(Br)c(=O)n(-c2nccs2)c1	-5.98
CCOC(=O)c1cnc(-n2nc(C)cc2C)nc1Oc1ccc(C#N)cc1	21.3
CCc1noc(C)c1C(=O)Nc1nnc(C(CC)CC)s1	-16.9
COc1cc(OC)cc(C(=O)N[C@H](C(=O)Nc2cccc(S(=O)(=O)N3CCCC3)c2)C(C)C)c1	2.47
O=C(OCC(=O)N1CCCCC1)c1c[nH]c2ccccc12	-7.04
COc1ccc(NC2CCCN(C(=O)c3cccc(C)n3)C2)cc1OC (stereo not drawn)	18.5
COc1ccc(C)cc1NC(=O)C(Sc1nncn1C)c1ccccc1 (stereo not drawn)	-3.91
CCCCNC(=O)CCSc1ccc(C)cc1	-2.9
CCN(CC(=O)Nc1ccc(NC(C)=O)cc1)C(=O)C1CCCC1	-13.9
Cn1c(=O)oc2cc(S(=O)(=O)Nc3cccc([N+](=O)[O-])c3)ccc21	4.69
CC(=O)Nc1ccc(S(=O)(=O)N2c3ccccc3NC(=O)CC2C)c(Cl)c1 (stereo not drawn)	11.9
O=C(c1cc(F)ccc1F)C1CCCN(Cc2cccc(Cl)c2)C1 (stereo not drawn)	4.01
CCOc1c2ccc(C(=O)NCc3ccc4c(c3)OCO4)cc2nn1C	17.6
COc1cccc(CN(C)C(=O)c2ccc3nccnc3c2)c1	-6.89
CCc1nnc(NC(=O)CSc2nnc(COc3ccccc3C)o2)s1	15.2
Cc1ccccc1C(=O)NC1CCN(Cc2nnnn2Cc2ccc(F)cc2)CC1	-40.9
CCOc1ccccc1-n1c(SCC(=O)Nc2ccccc2C(=O)O)nc2ccccc2c1=O	8.39
CN(C)CCCN(C(=O)c1ccco1)c1nc2ccc(F)cc2s1.Cl	-70.5

Structure (SMILES)	hERG current change (%, negative = inhibition) at 10uM [%]
Cc1ccc(S(=O)(=O)N2CCCN(C(C)c3nc4ccccc4c(=O)[nH]3)CC2)cc1 (stereo not drawn)	-25.6
C/C(=N\N1CCN(C2c3ccccc3-c3ccccc32)CC1)c1cccnc1	-2.47
S=C(c1ccc(-c2cccc(Cl)c2)o1)N1CCCCC1	21.7
CC(C)Cc1nnc(NC(=O)CCC(=O)N2CC(C)CC(C)C2)s1 (stereo not drawn)	-50.8
N#C/C(=C\c1ccc(N2CCCCC2)o1)C(N)=O	7.71
CCc1cccc(C)c1NC(=O)C1C2CCC(O2)C1C(=O)O (stereo not drawn)	18.8
CSc1cccc(NC(=S)N(CCCN2CCC(C)CC2)Cc2cccs2)c1	-72.9
COc1ccc(NC(=O)c2cccc(Cn3cc(Br)c([N+](=O)[O-])n3)c2)c(C)c1	-72
CCOC(=O)C1CCN(S(=O)(=O)c2ccc3c4c(cccc24)C(=O)N3)CC1	-54.6
Cc1ccc(C2CC(c3ccccc3)=NN2c2ccccc2)o1 (stereo not drawn)	4.42
CO/N=C/c1ccc(N2CCN(C(=O)c3cccc(C(F)(F)F)c3)CC2)c([N+](=O)[O-])c1	-43.5
COc1ccc(/C=N\NC(=O)c2ccc(=O)[nH]n2)cc1O	18.4
COC(=O)c1ccc(C(=O)OC)c(NC(=O)CCS(=O)(=O)Cc2ccccc2)c1	-2.41
COc1ncnc2c1sc1nc(-c3ccccc3)c3c(c12)CCCC3	15.6
COCCCNC(=O)CCSc1ccc(Cl)cc1	-8.9
CC(=O)c1cccc(NC(=O)CCCN(C)S(=O)(=O)c2ccc(F)cc2)c1	-2.1
CSc1cccc(NC(=O)CCCOc2ccc(Cl)cc2C)c1	-2.48
Cc1ccc(C(C(=O)NC(C)(C)C)N(CCCN2CCOCC2)C(=O)c2ccc(-c3ccccc3)[nH]2)o1 (stereo not drawn)	-76.5
CCOc1cc(CNC(C)(C)C)ccc1OCC(=O)Nc1cccc(C(F)(F)F)c1.Cl	-13.7
CCNc1nc(NCC)n2c(SCC(=O)Nc3ccccc3Cl)nnc2n1	11
Cc1cc(NS(=O)(=O)c2cccs2)no1	-3.03

Structure (SMILES)	hERG current change (%, negative = inhibition) at 10uM [%]
CCOC(=O)N1CCN(C(=O)c2ccc3c(c2)NC(=O)/C(=C/c2ccccc2)S3)CC1	-17.8
COc1ccc(CNC(=O)C(C#N)c2nc3ccccc3nc2N2CCCC2)cc1 (stereo not drawn)	10.1
Cc1cccc(-c2onc3ccc(C4(C)OCCO4)cc23)c1	-1.6
OCC1(Cc2ccccc2)CCCN(Cc2c[nH]c3ccccc23)C1 (stereo not drawn)	-27
O=C(CCl)N(Cc1cc(=O)[nH]c2ccccc12)c1ccccc1	0.288
Cc1cc(N2CCC(C(=O)NC3CCCCC3)CC2)nc(-c2ccccc2)n1	-49.6
Cc1c(-c2cccc(NC(=O)c3ccco3)c2)nc2ncccn12	-13.3
CC(C)CC(=O)Nc1ccccc1Oc1ccccc1	-2.96
CN(CCCN1CCOCC1)C(=O)c1cc(COc2cccc(C(F)(F)F)c2)on1	-40.5
O=C(CC(SCCO)c1ccc([N+](=O)[O-])cc1)c1ccco1 (stereo not drawn)	-35.7
CC(C)(C)n1nnnc1C(c1cccs1)N1CCN(Cc2ccc3c(c2)OCO3)CC1 (stereo not drawn)	-19.4
C#CCOCCOCCOCCNc1nc(N2CCN(C(=O)C([C@@H](C)CC)n3cc(C(N)Cc4ccc(O)cc4)nn3)CC2)nc(N2CCN(C(=O)[C@H](CCC(=O)O)n3cc(C(N)[C@H](C)CC)nn3)CC2)n1.Cl (stereo partly drawn)	4.5
CCn1c(/C=C/N(C(C)=O)c2ccccc2)[n+](CCCS(=O)(=O)[O-])c2cc(Cl)c(Cl)cc21	19.9
CCN(CC)C(=O)c1ccc(CS(=O)(=O)c2ccc(OC)cc2)o1	-0.122
O=S(=O)(N1CCOCC1)N1CCCN(S(=O)(=O)N2CCOCC2)CC1	5.76
CCCCCOc1ccc(CSC2=NCCN2)cc1[N+](=O)[O-]	-80.2
CN(C)S(=O)(=O)c1ccc(Cl)c(NC(=O)CN2CCc3ccccc3C2)c1	-12.7
Cc1ccc(N(Cc2ccccc2)C(=O)c2cccc(S(=O)(=O)N3CC(C)OC(C)C3)c2)cc1 (stereo not drawn)	-7.01
Cn1c(=O)c2c(nc(CN3CCN(C(=O)c4ccco4)CC3)n2CCCc2ccccc2)n(C)c1=O	-68.5
COCC(C)NCc1cc(Br)ccc1OC.O=C(O)C(=O)O (stereo not drawn)	8.73
CCOC(=O)c1cc(C(C)=O)c(=O)[nH]c1C	12

Structure (SMILES)	hERG current change (%, negative = inhibition) at 10uM [%]
CC(C(=O)NCCCc1ccccc1)n1cccc1C(=O)c1ccccc1 (stereo not drawn)	-5.48
COc1cc(O)c(C(CCN2CCCCC2)c2ccc3c(c2)OCO3)c(OC)c1 (stereo not drawn)	-78.3
Cc1ccc(S(=O)(=O)Nc2c(C)nc3nc(C)[nH]n3c2=O)c(C)c1	10.3
O=C(COC(=O)CSc1ccc([N+](=O)[O-])cc1)NCCc1ccccc1	5.52
CN1CCCCC1CCN1c2ccccc2Sc2ccc(S(C)=O)cc21.O=S(=O)(O)c1ccccc1 (stereo not drawn)	-56
Cc1cc(OCC(=O)NCc2ccncc2)c2c3c(c(=O)oc2c1)CCCC3	-62.2
Br.N=C1c2ccccc2CN1NC(=O)COc1ccc(Cl)cc1	-50.4
O=C(c1ccc([N+](=O)[O-])cc1)N1CCN(C(=O)c2cccs2)CC1	-70.3
Cl.FC(F)(F)c1ccc2c(c1)N(CCCN1CCN(CCCl)CC1)c1ccccc1S2	-8.34
Cc1cccc(N2CCN(C(=O)Cn3cccc3C(=O)c3ccccc3)CC2)c1C	-17.2
Cc1ccc(C2CC(=O)N3CN(c4ccc(Br)cc4)CSC3=C2C#N)o1 (stereo not drawn)	11.1
COC(=O)/C(=C/N(C)C)C(=O)N1CCN(c2ccc(Cl)c(Cl)c2)CC1	-25
Nc1c(C(=O)NCc2ccc3c(c2)OCO3)c2nc3ccccc3nc2n1CCCN1CCOCC1	1.46
CC(=O)N/C(=C/c1ccc2c(c1)OCO2)C(=O)NCCO	9.66
Cc1cccc(NC(=S)N(C)Cc2cn(C)c3ccccc23)c1	-7.49
O=C(Nc1ccc(Cl)cc1C(F)(F)F)C(Sc1cccc[n+]1[O-])c1ccccc1 (stereo not drawn)	-81.3
CCC/C(O)=C1\C(=O)CC(c2ccccc2)CC1=NCCc1c(C)[nH]c2ccccc12 (stereo not drawn)	-39.3
Cc1cccc(C(=O)Oc2ccc(/C=N/NC(=O)c3ccc(O)cc3)cc2)c1	28.6
Cc1ccc(-n2cnc3ncnc(-c4ccccc4)c32)cc1	-6.83
COc1ccc(NC2(c3ccccc3)OC(=O)c3ccccc32)cc1 (stereo not drawn)	1.2
COc1cc(O)c(C(CCN2CCCCC2)c2ccc(N(C)C)cc2)c(OC)c1 (stereo not drawn)	-8.43
